Test results reported in PubChem BioAssay (EPA / NIEHS).
Results filed as inconclusive are left out. The source made the active and inactive calls. The calls were made as follows, unless noted: active = hit-call score of the fitted dose curve at least 0.9, where 1 is the maximum; inconclusive = response in the unintended direction; inactive = score below 0.9.

Experiments:
[1] = biological target: Voltage-gated inwardly rectifying potassium channel KCNH2 (Homo sapiens) (UniProt Q12809); experiment: NVS_IC_hKhERGCh: NovaScreen (NVS) Ion Channel Assay for human Potassium Channel ERG (KhERGCh) (AID 2283333)
Chain of Voltage-gated inwardly rectifying potassium channel KCNH2 (Homo sapiens) (Q12809 whole entry, looked up): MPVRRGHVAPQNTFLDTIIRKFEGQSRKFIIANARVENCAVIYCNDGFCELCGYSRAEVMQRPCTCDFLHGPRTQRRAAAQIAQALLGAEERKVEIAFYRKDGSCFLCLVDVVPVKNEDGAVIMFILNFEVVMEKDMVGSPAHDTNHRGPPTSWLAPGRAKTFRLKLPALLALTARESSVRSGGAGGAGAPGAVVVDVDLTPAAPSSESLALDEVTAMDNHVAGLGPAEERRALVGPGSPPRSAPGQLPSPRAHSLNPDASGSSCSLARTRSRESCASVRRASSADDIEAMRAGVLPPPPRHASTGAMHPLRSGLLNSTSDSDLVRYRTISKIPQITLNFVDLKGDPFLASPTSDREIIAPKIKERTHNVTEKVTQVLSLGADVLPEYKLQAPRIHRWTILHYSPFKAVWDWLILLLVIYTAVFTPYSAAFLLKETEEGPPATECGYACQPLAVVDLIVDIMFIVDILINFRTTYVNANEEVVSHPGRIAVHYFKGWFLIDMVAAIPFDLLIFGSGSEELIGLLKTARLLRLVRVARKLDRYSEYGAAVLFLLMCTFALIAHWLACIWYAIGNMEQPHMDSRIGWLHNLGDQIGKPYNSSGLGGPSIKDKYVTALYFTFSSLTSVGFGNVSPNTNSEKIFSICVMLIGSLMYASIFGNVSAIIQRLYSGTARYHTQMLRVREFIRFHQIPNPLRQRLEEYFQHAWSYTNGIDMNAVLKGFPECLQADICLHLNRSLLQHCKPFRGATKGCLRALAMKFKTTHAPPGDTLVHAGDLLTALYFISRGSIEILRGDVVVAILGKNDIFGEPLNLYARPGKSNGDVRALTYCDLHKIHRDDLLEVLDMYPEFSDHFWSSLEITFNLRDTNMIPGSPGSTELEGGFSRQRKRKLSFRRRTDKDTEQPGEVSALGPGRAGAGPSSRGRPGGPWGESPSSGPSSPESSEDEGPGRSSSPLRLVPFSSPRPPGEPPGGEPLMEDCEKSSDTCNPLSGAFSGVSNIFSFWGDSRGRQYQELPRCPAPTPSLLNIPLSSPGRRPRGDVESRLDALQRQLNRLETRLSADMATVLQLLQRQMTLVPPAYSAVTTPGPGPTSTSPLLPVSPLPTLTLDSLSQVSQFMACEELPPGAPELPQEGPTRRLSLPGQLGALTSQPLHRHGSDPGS
In short: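 Membranes from CHO cells expressing human ERG; displacement of radioligand measured by filtration and scintillation after 0.75 h. Single-concentration duplicate screen at 25 uM, then concentration-response for actives; DMSO baseline.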

[2] = biological target: rat Peripheral-type Benzodiazepine Receptor (PBR), Tspo (gene 24230) (UniProt P16257); experiment: NVS_MP_rPBR: NovaScreen (NVS) Membrane Protein Assay for rat Peripheral-type Benzodiazepine Receptor (PBR) (AID 2283335)
Chain of rat Peripheral-type Benzodiazepine Receptor (PBR), Tspo (gene 24230) (P16257 whole entry, looked up): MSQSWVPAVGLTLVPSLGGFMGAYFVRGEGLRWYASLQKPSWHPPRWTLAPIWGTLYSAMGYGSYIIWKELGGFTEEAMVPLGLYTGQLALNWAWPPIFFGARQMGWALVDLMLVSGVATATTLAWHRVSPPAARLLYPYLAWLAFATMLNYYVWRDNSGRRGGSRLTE
In short: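 Single-concentration duplicate screening at 25 uM preceded concentration-series retesting of actives. Binding of a specific radioligand to rat kidney membrane PBR was read by filtration radiodetection after 1 h, with plate-wise positive and negative controls.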

NCBI gene 100848466 = experiment: NVS_NR_bPR: NovaScreen (NVS) Nuclear Receptor Binding Assay for bovine Progextron Receptor (PR) (AID 2283343)
In short: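 Competitive radioligand binding with membranes from bovine uterus, scintillation read-out at 18 h post-dose. Compounds first tested in duplicate at 25 uM, then actives in concentration series; loss-of-signal relative to DMSO.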

[3] = biological target: bovine Estrogen Receptor (ER), ESR1 (gene 407238) (UniProt P49884); experiment: NVS_NR_bER: NovaScreen (NVS) Nuclear Receptor Binding Assay for bovine Estrogen Receptor (ER) (AID 2283345);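 also: actives lower the bound radioligand count which means they displace the ER ligand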
Chain of bovine Estrogen Receptor (ER), ESR1 (gene 407238) (P49884 whole entry, looked up): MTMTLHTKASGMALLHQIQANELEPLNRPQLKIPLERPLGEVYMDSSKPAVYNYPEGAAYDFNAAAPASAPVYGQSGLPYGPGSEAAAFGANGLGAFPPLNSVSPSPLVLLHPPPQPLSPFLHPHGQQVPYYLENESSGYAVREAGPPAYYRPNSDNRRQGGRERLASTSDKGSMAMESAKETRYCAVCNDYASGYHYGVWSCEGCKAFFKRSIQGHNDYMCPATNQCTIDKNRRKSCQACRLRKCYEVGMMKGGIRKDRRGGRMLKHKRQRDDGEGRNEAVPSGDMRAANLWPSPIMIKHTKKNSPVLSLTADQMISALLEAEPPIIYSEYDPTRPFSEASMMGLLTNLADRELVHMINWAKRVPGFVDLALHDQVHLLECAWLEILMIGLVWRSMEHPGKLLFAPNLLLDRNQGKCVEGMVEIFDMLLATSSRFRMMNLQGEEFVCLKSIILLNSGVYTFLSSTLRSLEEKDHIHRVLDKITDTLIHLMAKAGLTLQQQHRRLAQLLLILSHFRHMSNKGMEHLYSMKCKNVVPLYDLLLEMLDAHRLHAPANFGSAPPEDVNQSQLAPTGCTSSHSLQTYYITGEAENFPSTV
In short: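 Cell-free radioligand binding with bovine uterine membrane extracts, read 18 hours after dosing by scintillation counting. Loss of signal versus DMSO baseline indicates displacement. Primary screen run in duplicate at 25 uM, actives followed in concentration series.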

[4] = biological target: Estrogen receptor (Homo sapiens) (UniProt P03372); experiment: OT_ER_ERaERa_1440: Odyssey Thera (OT) 24-hour HEK293T Protein-Complementation Assay for Estrogen Receptor-alpha/-alpha Homodimer (AID 2283349);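 also: hits raise fluorescence above DMSO for agonists and antagonists alike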
Chain of Estrogen receptor (Homo sapiens) (P03372 whole entry, looked up, the tested form may be a part): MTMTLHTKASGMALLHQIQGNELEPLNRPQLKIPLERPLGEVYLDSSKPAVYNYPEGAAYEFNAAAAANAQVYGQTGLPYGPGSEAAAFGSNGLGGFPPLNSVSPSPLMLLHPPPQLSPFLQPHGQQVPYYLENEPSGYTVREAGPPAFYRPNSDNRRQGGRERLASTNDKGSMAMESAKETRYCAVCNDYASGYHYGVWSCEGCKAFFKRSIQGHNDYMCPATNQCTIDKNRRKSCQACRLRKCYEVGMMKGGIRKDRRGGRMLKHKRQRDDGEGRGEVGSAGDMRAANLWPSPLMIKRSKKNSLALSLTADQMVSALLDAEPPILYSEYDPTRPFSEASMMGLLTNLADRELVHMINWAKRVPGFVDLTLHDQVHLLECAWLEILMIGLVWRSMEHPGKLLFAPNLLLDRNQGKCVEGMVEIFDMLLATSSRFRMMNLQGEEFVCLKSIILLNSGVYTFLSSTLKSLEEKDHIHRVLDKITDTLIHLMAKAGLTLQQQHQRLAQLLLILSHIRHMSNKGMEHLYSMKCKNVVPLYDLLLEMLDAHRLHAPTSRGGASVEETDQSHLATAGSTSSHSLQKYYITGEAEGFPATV
In short: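 HEK293T, stable ERα LBD (aa 310-547) homodimer PCA; 24 h compound exposure; mean fluorescence intensity (nuclear for agonists, nuclear plus cytoplasmic for antagonists) vs vehicle; positive fitting direction, DMSO baseline.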

[5] = biological target: rat Oxytocin Receptor (OXT), Oxtr (gene 25342) (UniProt P70536); experiment: NVS_GPCR_rOXT: NovaScreen (NVS) G Protein-Coupled Receptor Assay for rat Oxytocin Receptor (OXT) (AID 2283330)
Chain of rat Oxytocin Receptor (OXT), Oxtr (gene 25342) (P70536 whole entry, looked up): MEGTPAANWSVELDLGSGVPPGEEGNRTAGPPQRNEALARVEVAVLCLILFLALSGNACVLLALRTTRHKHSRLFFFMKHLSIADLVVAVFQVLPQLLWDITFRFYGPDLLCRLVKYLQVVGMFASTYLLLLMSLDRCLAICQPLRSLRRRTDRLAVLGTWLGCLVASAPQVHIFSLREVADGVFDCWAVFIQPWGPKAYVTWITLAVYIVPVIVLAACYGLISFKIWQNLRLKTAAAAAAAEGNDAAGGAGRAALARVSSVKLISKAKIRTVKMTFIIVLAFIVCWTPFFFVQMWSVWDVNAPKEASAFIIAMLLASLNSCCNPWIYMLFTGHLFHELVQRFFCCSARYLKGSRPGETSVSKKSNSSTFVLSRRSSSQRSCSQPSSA
In short: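 Binding to rat uterine membrane receptor was followed by scintillation counting of filter-trapped radioligand after 1 h. A 25 uM duplicate single-point screen preceded concentration series with a top of 50 uM. Signal loss was analysed relative to DMSO.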

[6] = biological target: human Peripheral-type Benzodiazepine Receptor (PBR), TSPO (gene 706) (UniProt P30536); experiment: NVS_MP_hPBR: NovaScreen (NVS) Membrane Protein Assay for human Peripheral-type Benzodiazepine Receptor (PBR) (AID 2283331);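 also: hits reduce radioligand binding relative to DMSO baseline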
Chain of human Peripheral-type Benzodiazepine Receptor (PBR), TSPO (gene 706) (P30536 whole entry, looked up): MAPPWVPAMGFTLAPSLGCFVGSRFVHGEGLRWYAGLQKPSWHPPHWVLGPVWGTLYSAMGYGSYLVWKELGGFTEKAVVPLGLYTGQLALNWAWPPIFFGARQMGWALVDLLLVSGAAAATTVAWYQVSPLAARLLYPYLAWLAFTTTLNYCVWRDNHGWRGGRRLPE
In short: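 Cell-free binding to human colonic membrane preparations measured by filter-based scintillation counting after 1 h. Compounds first run at 25 uM in duplicate, then concentration series for actives; signal loss against DMSO baseline.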

[7] = biological target: Small conductance calcium-activated potassium channel protein 1 (Rattus norvegicus) (UniProt P70606); experiment: NVS_IC_rKCaCh: NovaScreen (NVS) Ion Channel Assay for rat Potassium Channel, Ca2+ Act., VI (KCaCh) (AID 2283336)
Chain of Small conductance calcium-activated potassium channel protein 1 (Rattus norvegicus) (P70606 whole entry, looked up): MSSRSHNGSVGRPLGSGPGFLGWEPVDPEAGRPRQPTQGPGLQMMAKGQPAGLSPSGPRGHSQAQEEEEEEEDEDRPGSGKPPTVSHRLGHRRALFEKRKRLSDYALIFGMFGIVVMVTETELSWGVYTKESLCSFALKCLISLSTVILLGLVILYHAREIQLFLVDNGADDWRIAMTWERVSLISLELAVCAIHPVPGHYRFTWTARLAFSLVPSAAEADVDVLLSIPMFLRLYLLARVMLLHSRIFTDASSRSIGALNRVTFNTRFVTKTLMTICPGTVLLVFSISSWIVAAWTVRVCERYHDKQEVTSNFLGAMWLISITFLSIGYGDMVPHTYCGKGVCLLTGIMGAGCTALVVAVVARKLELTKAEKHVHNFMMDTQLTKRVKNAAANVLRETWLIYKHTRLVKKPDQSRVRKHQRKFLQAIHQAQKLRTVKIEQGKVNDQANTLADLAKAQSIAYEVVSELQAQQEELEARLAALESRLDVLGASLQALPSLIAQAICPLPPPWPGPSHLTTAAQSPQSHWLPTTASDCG
In short: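 Filter-based scintillation counting of radioligand bound to rat forebrain membrane preparations, measured 1 h after compound addition. Primary screen used 25 uM in duplicate, with concentration-response follow-up; signal decrease relative to DMSO marks activity.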

[8] = NVS_IC_rCaBTZCHL: NovaScreen (NVS) Ion Channel Assay for Calcium Channel, Type L, Benzothiazepine Site (CaBTZCHL) (AID 2283337)
In short: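 Benzothiazepine-site binding was assessed in a tissue-derived, cell-free rat cortical membrane system. After 1.5 h exposure, radioactivity retained on filters was quantified by scintillation; positive and negative controls accompanied every plate.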

[9] = test system: guinea pig Histamine Receptor (H2), gene 100729734; experiment: NVS_GPCR_gH2: NovaScreen (NVS) G Protein-Coupled Receptor Assay for guinea pig Histamine Receptor (H2) (AID 2283342)
In short: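 Guinea pig striatal membrane preparation with specific radioligand; bound counts measured by filtration and scintillation 1 h post-dosing, DMSO as baseline. Chemicals passing a 25 uM duplicate screen were titrated to a 50 uM maximum.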

[10] = biological target: bovine Gamma-Aminobutyric Acid Type A Receptor Agonist (GABAR Agonist), GABRA1 (gene 780973) (UniProt P08219); experiment: NVS_LGIC_bGABAR_Agonist: NovaScreen (NVS) Ligand-Gated Ion Channel Assay for bovine Gamma-Aminobutyric Acid Type A Receptor Agonist (GABAR Agonist) (AID 2283338)
Chain of bovine Gamma-Aminobutyric Acid Type A Receptor Agonist (GABAR Agonist), GABRA1 (gene 780973) (P08219 whole entry, looked up): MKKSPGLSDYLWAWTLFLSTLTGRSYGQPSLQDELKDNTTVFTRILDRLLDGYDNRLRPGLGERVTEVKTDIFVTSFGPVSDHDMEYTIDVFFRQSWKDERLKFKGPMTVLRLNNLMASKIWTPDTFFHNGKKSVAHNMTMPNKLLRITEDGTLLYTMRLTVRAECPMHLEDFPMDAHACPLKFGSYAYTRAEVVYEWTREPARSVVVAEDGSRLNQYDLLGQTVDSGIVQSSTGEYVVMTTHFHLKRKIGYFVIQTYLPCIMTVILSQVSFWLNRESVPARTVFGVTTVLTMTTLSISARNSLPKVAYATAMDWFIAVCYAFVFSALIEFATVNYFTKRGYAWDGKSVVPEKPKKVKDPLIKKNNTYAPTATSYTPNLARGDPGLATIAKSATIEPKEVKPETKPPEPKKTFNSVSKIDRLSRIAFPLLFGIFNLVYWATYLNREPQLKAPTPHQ
In short: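 Radioligand binding to bovine cerebellar membranes in agonist format, read by filter-based scintillation counting after 1 h. Primary screen in duplicate at 25 uM, with actives followed in concentration series. Gain of signal versus DMSO.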

[11] = biological target: chimpanzee Androgen Receptor (AR), AR (gene 747460) (UniProt O97775); experiment: NVS_NR_cAR: NovaScreen (NVS) Nuclear Receptor Binding Assay for chimpanzee Androgen Receptor (AR) (AID 2283346);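 also: radioligand displacement from AR measured by scintillation counting in a cell-free assay; a loss of bound radioligand signal versus DMSO counts as binding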
In short: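 Cell-free competition binding with insect-cell (Sf9/Sf21) extracted chimpanzee AR; scintillation signal from lysate at 72 h. Screened in duplicate at 25 uM, then concentration-response for actives; fitting relative to DMSO.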

[12] = biological target: Estrogen receptor (Homo sapiens) (UniProt P03372); experiment: NVS_NR_hER: NovaScreen (NVS) Nuclear Receptor Binding Assay for human Estrogen Receptor (ER) (AID 2283348)
In short: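 Cell-free MCF7-derived ER preparation, specific radioligand displaced by test compound, read by scintillation counting 18 h post-dosing. Duplicate single-point 25 uM screen, then concentration-response confirmation; DMSO baseline.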

[13] = biological target: Glutamate receptor ionotropic, kainate 1 (Rattus norvegicus) (UniProt P22756); experiment: NVS_IC_rKAR: NovaScreen (NVS) Ion Channel Assay for rat Kainic Acid Receptors (KAR) (AID 2283334; active = hit-call score of the fitted dose curve at least 0.9, where 1 is the maximum; inactive = score below 0.9)
Chain of Glutamate receptor ionotropic, kainate 1 (Rattus norvegicus) (P22756 whole entry, looked up): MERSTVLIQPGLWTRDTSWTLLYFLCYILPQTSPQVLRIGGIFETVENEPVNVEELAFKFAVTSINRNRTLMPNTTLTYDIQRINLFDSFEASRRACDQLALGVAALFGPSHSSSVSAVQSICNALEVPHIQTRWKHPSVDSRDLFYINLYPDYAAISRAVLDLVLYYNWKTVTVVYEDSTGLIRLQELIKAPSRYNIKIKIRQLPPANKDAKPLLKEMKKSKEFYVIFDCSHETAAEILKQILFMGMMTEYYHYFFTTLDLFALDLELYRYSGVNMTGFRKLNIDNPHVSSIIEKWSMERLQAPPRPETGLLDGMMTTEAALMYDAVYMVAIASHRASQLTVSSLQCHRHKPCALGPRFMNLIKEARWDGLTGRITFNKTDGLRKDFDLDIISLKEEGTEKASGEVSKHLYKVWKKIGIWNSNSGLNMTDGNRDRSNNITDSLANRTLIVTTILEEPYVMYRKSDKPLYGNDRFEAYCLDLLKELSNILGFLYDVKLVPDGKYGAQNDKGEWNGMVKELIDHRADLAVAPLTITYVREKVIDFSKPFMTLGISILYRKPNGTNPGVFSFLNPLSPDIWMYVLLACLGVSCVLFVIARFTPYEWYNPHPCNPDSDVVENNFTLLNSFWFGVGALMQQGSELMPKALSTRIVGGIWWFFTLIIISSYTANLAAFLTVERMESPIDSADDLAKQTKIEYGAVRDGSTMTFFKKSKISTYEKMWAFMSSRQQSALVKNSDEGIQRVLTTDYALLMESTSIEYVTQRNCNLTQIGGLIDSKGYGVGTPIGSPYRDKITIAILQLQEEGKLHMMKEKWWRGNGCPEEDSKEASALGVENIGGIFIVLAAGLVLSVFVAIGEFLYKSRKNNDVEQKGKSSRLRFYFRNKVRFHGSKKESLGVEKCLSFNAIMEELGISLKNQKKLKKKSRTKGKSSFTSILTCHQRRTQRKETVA
In short: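 Rat forebrain membrane preparation incubated 1 h with radioligand and test chemical; bound signal read by filtration and scintillation. Single-concentration screen at 25 uM, then concentration series to 50 uM maximum.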

SMILES: Nc1ccc(N=Nc2ccccc2)cc1
- outcome [1]: inactive
- AC50 [2]: 11 µM (active)
- outcome (NCBI gene 100848466): inactive
- outcome [3]: inactive
- AC50 [4]: 80.4 µM (active)

SMILES: O=C(N[C@H](c1ccccc1)[C@@H]1CN2CCC1CC2)c1c(Cl)ccc(C(F)(F)F)c1Cl
- outcome [5]: inactive
- outcome [6]: inactive
- outcome [1]: inactive
- outcome [2]: inactive
- outcome [7]: inactive
- AC50 [8]: 3.07 µM (active)
- AC50 [9]: 3.16 µM (active)

SMILES: CN(C)C(=O)Nc1ccc(Cl)cc1
- outcome [10]: inactive

SMILES: Cc1ccc(N=C=O)cc1N=C=O
- AC50 [6]: 4.24 µM (active)

SMILES: CCCCCCCCn1sccc1=O
- AC50 [6]: 1.24 µM (active)
- AC50 [8]: 34.2 µM (active)
- AC50 [9]: 26 µM (active)
- outcome [3]: inactive
- AC50 [11]: 9.46 µM (active)
- outcome [12]: inactive
- outcome [4]: inactive

SMILES: C=CCc1ccc2c(c1)OCO2
- outcome [10]: inactive

SMILES: Cc1cc(N=Nc2ccccc2C)ccc1N
- AC50 [6]: 36.2 µM (active)
- AC50 [2]: 14 µM (active)

SMILES: CCOc1cccc(C2(N3CCN(c4ccccc4)CC3)CCC(C)CC2)c1 (stereo not given)
- outcome [13]: inactive
- outcome [4]: inactive

SMILES: O=C(Nc1ccccc1)c1ccccc1I
- AC50 [6]: 1.46 µM (active)
- AC50 [2]: 1.61 µM (active)
- outcome [12]: inactive
- outcome [4]: inactive
